Molecules are shown by their SMILES. Hit rate of the full screen: of about 190,000 compounds, about 930 (0.49%) were called active.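 How the source made its calls: active means z-score of insulin promoter reporter brightness in nuclei below -3 at 5 µM, with at least 500 cells counted; inconclusive means wells with under 500 cells, flagged as toxic or sparse; inactive means the rest.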 Some of the results follow. Results with a measured potency or affinity are listed apart.

This assay in a line: insulin promoter down-regulators in MIN6 cells, imaging, high-content screening, mouse beta cells (AID 1628). The note with it: MIN6 insulin promoter GFP reporter, at 5 µM, stronger effect = lower value.
Turning to `Cc1ccccc1NCC(=O)N/N=C/c1c[nH]c2ccccc12`, the z-score was 4.05 (inactive).
To `CCOc1ccc(N2C(N)=NC(N)=NC2(C)C)cc1` belongs -4.31 (active); to `Cc1c(C(c2ccc([N+](=O)[O-])cc2)c2c(C)n(C)n(-c3ccccc3)c2=O)c(=O)n(-c2ccccc2)n1C`, 4.14 (inactive); to `O=[N+]([O-])c1ccc2c(c1)C(N1CCOCC1)/C(=C/COc1ccc3ccccc3c1Br)O2` (stereo not given), -5.36 (active).
In the case of `CCc1c(C)nc2ncnn2c1N1CCC(C(=O)Nc2ccc(C)cc2)CC1`, the z-score was -5.25 (active).
The figure for `O=C(CN1CCN(C(=O)c2ccco2)CC1)Nc1ccccc1-c1ccccc1` is -4.53 (active); for `O=C(Nc1nc(-c2ccc3c(c2)OCO3)cs1)c1ccncc1` it is -4.14 (active); for `CCOC(=O)CC1C(=O)NCCN1c1nc2ccc(C)cn2c(=O)c1/C=C1\SC(=S)N(CC(C)C)C1=O` (stereo not given) it is 10.8 (inactive).
The figure for `Cc1cc(C)cc(-n2c(=O)c3sccc3n(CC(=O)NCc3ccco3)c2=O)c1` is 4.64 (inactive); for `Cc1ccc(-c2nnc(Cc3ccc([N+](=O)[O-])cc3)o2)cc1` it is 2.29 (inactive).
The figure for `CC(C)(C)NC(=O)N1CCC(CO)(Cc2ccccc2Cl)CC1` is -3.59 (active).
As to `CC(=O)C1=C(C)Nc2ncnn2C1c1ccc(Cl)cc1Cl` (stereo not given), the z-score is 3.45 (inactive).
To `Cc1ccccc1N1C(=O)CC(c2c[nH]c3ccccc23)C1=O` (stereo not given) belongs 3.5 (inactive).
As to `COc1ccc(NC(=O)CCN2CCCC(C)C2)cc1` (stereo not given), the z-score was 1 (inactive).
To `Cc1ccccc1N=Nc1c(C)[nH]n(C(N)=S)c1=O` belongs -9.54 (active); to `C[N+](C)(C)CCCNC(=O)c1ccc(/C=N/O)nc1`, 0.8 (inactive).
The figure for `Nc1ncnc2c1ncn2CCOc1ccccc1` is -4.5 (active); for `CN1C=CC2=C(C#N)C(N)C(C#N)(C#N)C(c3ccccc3)C2C1` (stereo not given) it is 10.1 (inactive).
To `COc1ccccc1C(c1nnnn1Cc1ccccc1)N1CCN(c2nc3ccccc3s2)CC1` (stereo not given) belongs -5.06 (active); to `COc1cc(NC(=O)Cn2cnc3sc(C)c(S(=O)(=O)N4CCN(C)CC4)c3c2=O)cc(OC)c1OC`, 1.41 (inactive); to `Cc1ccc(S(=O)(=O)Nc2ccc(=O)n(Cc3ccc(Cl)c(Cl)c3)c2)cc1`, 3.26 (inactive).
As for `CCOc1cc(N(CC)CC)ccc1/C=C(/C#N)c1nc2ccccc2[nH]1`, the z-score was 8.11 (inactive).
Regarding `CCCC1C2CN(C(C)C)CC=C2C(C#N)=C(N)C1(C#N)C#N` (stereo not given), the z-score was 16.1 (inactive).
To `COc1ccc(-n2nc([N+](=O)[O-])c(=NCc3ccco3)n2O)cc1` belongs 4.25 (inactive); to `CCCN(CCC)S(=O)(=O)c1ccc(C(=O)Nc2nnc(-c3cc(OC)cc(OC)c3)o2)cc1`, -4.56 (active).
As to `CCOc1cc(NC(=O)c2ccco2)c(OCC)cc1NC(=O)c1cc(OC)c(OC)c(OC)c1`, the z-score is -3.03 (active).
To `CCOc1cc(C(=O)OCC(=O)NC(C)c2ccccc2)ccc1OCC(=O)N1CCOCC1` (stereo not given) belongs 2.57 (inactive); to `CCCNC(=O)N1CCC(C(=O)c2ccc(Cl)cc2)CC1`, 3.79 (inactive).
To `O=C(O)c1cc([N+](=O)[O-])c(NCCC2=CCCCC2)c([N+](=O)[O-])c1` belongs 0.74 (inactive); to `COc1ccc2cc(/C(C)=N/NC(=S)Nc3cc(S(=O)(=O)N4CCOCC4)ccc3N3CCOCC3)ccc2c1`, -3.25 (active).
Regarding `CCOc1ccc(OCC)c(-c2c(=O)n(OCc3ccc(Cl)cc3)c3ccccc3[n+]2[O-])c1`, the z-score is 3.34 (inactive).
To `Cc1noc(C)c1COc1cccc(C(=O)OC(C)C(=O)Nc2c(C)n(C)n(-c3ccccc3)c2=O)c1` (stereo not given) belongs 1.6 (inactive); to `O=C(Cn1cnc2c(cnn2-c2ccc(F)cc2)c1=O)N1CCCc2ccccc21`, 1.13 (inactive).
To `CCc1ccc2[nH]c(=O)c(CN(Cc3nnnn3C3CCCC3)C3CCCCC3)cc2c1` belongs -3.09 (active).
The figure for `N#C/C(=C/c1ccc(N2CCOCC2)o1)c1ccc(Cl)cc1` is 7.33 (inactive).
Turning to `CCOc1ccccc1C(=O)Nc1nnc(COC)s1`, the z-score was 0.76 (inactive).
`O=C(COc1ccc2ccccc2c1Br)Nc1ncn[nH]1`: the z-score is 1.51 (inactive).
To `O=C(CCNS(=O)(=O)c1ccc(Cl)cc1)NCc1cccs1` belongs 1.64 (inactive); to `N#C/C(=C/c1ccc(-c2ccccc2)o1)c1nc(-c2cccs2)cs1`, 14.7 (inactive).
The figure for `CCC(=O)N1c2ccccc2C(N(C(C)=O)c2ccccc2)CC1C` (stereo not given) is 0.92 (inactive); for `Nc1cccc2c1C(=O)N(C(=O)c1cccc(S(=O)(=O)N3CCCC3)c1)C2=O` it is 3.15 (inactive).
To `CCN(CC)c1ccc(/C=C/C(=O)c2ccc(Br)cc2)cc1` belongs 8.04 (inactive).
On to `COc1ccc2c(=O)c(-c3ccccc3)coc2c1`, for which the z-score was -0.45 (inactive).
As to `N#CC1=C(N)C(C#N)(C#N)[C@H](c2ccoc2)[C@H]2CN(Cc3ccccc3)CC=C12`, the z-score was 5.86 (inactive).
The figure for `O=C(NCc1ccccn1)C(=O)NCC(c1ccco1)N1CCN(c2ccc(F)cc2)CC1` (stereo not given) is 1.32 (inactive); for `Cc1cc(C(=O)NCC(=O)OCC(=O)N2CCCCCC2)ccc1[N+](=O)[O-]` it is -3.78 (active).
`Cc1cc(C)c(C(=O)O)c(CC(C)(C)C(=O)O)c1`: the z-score is 3.14 (inactive).
Turning to `CCOC(=O)CSC1=C(C#N)C(c2ccc(C)s2)CC(=O)N1` (stereo not given), the z-score is -3.15 (active).
The figure for `CCC(C)(C)n1nnnc1C(c1cccc(C#N)c1)N1CCN(c2cccc(C)c2C)CC1` (stereo not given) is -3.1 (active); for `CCn1c(SCC(=O)N2CCCC2)nnc1-c1ccc(N)cc1` it is 1.98 (inactive); for `COc1cc(N2CCCC2)c(OC)cc1/C=C1/NC(=S)NC1=O` it is 17.8 (inactive).
To `Oc1c(C=NCc2ccc(F)cc2)[nH]c2ccc(Br)c(Cl)c12` belongs 4.06 (inactive).
In the case of `COC(=O)Cc1c(C)nc2nc(NCc3ccccc3OC)[nH]n2c1=O`, the z-score is 4.27 (inactive).
As for `COCCNC(=S)N/N=C(\C)c1ccc2cc(OC)ccc2c1`, the z-score is 3.43 (inactive).
To `CCN(CC)CCCC(C)Nc1c2ccc(Cl)cc2nc2ccc(OC)cc12` (stereo not given) belongs 12.4 (inactive); to `CCOC(=O)COc1cccc2c(=O)n(CC(=O)NCCc3ccc(OC)c(OC)c3)ccc12`, 3.56 (inactive).
To `O=C(Nc1ccc(N2CCN(C(=O)c3ccccc3)CC2)c(Cl)c1)c1ccc(Br)o1` belongs -3.01 (active); to `COc1ccc2nc(SCC(=O)Nc3ccc(S(=O)(=O)N4CCCC4)cc3)c(C#N)cc2c1`, 3.47 (inactive).
To `COc1ccc(-c2cc(C(=O)Nc3cc(S(=O)(=O)N4CCOCC4)ccc3N3CCOCC3)c3ccccc3n2)cc1` belongs -3.45 (active); to `CCN1/C(=C/C=C/c2oc3ccc4ccccc4c3[n+]2CC)Oc2ccc3ccccc3c21`, 17 (inactive).
